Out of some 290,000 compounds screened, about 11,000 (3.8%) were called active.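 Rule for the calls: active = mean replicate inhibition above about 79%, with every replicate also reaching it (limit read from the data); inconclusive = only one of the two criteria met; inactive = mean below limit and not every replicate reaching it.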 Only a selection was taken, and actives are over-represented in it overall.
These compounds were tested against FAD-linked sulfhydryl oxidase ALR (Homo sapiens) (UniProt P55789) (assay: ALR-catalysed DTT oxidation blockers – biochemical, H2O2 detection, HRP-luminol luminescence, single point, primary screen (AID 485317)). Conditions: purified ALR, stronger effect = higher value, concentration not given here.
Sequence of FAD-linked sulfhydryl oxidase ALR (Homo sapiens) (P55789 whole entry, looked up): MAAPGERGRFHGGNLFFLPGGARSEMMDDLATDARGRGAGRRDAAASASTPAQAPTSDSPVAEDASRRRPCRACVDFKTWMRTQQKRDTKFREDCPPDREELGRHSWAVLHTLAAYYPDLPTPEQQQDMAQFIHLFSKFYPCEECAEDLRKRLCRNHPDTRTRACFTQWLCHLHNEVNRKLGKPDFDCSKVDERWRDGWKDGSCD

Compound	inhibition
CC1(C)CC(=O)C=C(c2cccc3c2Oc2ccccc2S3)C1	-3.51% (inactive)
O=C(Nc1cccc([N+](=O)[O-])c1)Nn1cnnc1	-12.6% (inactive)
COc1cc([N+](=O)[O-])ccc1NC(=O)COC(=O)CCOc1ccc(C)cc1	24.6% (inactive)
Cc1ccc(CC(=O)N(C)CC(=O)N(CC(C)C)c2c(N)n(CC(C)C)c(=O)[nH]c2=O)cc1C	-5.01% (inactive)
COc1cccc(OC)c1C(=O)N1CCN(Cc2cccnc2)CC1	6.59% (inactive)
O=C(Cn1cnc2c(nnn2-c2ccccc2)c1=O)N1CCC(Cc2ccccc2)CC1	-5.43% (inactive)
Cc1ccc(CNC(=O)c2c(-c3ccccc3)noc2C)cc1	-6.06% (inactive)
CN(C)C(CNC(=O)CCCOc1ccccc1)c1ccco1 (stereo unspecified)	3.18% (inactive)
O=C1COc2ccc(C(=O)COC(=O)CCOc3ccccc3)cc2N1	-1.49% (inactive)
CCCn1nc(C(=O)NNC(=O)CCOc2ccccc2OCC)c2ccccc2c1=O	16.7% (inactive)
CC(CCc1ccccc1)NC(=O)c1ccc(Br)o1 (stereo unspecified)	-19.9% (inactive)
O=C(COC(=O)c1ncc(Cl)c(Cl)c1Cl)NNC(=O)c1ccccc1	8.83% (inactive)
Cc1ccc(CNC(=O)c2cc(-c3ccccc3C)n(CC3CC(c4cccc([N+](=O)[O-])c4)=NO3)n2)cc1 (stereo unspecified)	-3.66% (inactive)
CC(C(=O)Nc1ccc(S(=O)(=O)N2CCCC2)cc1)N(C)Cc1ccc(F)cc1 (stereo unspecified)	-1.06% (inactive)
COc1ccc(C(=O)C2CCCN(C(=O)c3ccc(OC)o3)C2)c(C)c1 (stereo unspecified)	-4% (inactive)
COc1ccc(NC(=O)C2CCCN(S(=O)(=O)c3cccc4cccnc34)C2)cc1OC (stereo unspecified)	-28.5% (inactive)
Cc1nc(-c2ccc(F)cc2)c(CC(=O)Nc2cc(S(=O)(=O)N3CCCCC3)ccc2C)s1	-9.47% (inactive)
Cc1cc(NC(=O)CSc2nc(C(C)C)nc3sc4c(c23)CCC(C)C4)no1 (stereo unspecified)	-10.2% (inactive)
C=CC[C@H](CC(=O)N(CCO)Cc1ccccc1)C(=O)N[C@@H](COC(=O)[C@@H](CC=C)Cc1ccc(F)cc1)Cc1ccccc1	-4.83% (inactive)
COC(=O)c1nc(NC(=O)c2ccc(Cl)cc2)n[nH]1	-3.46% (inactive)
Cc1ccc(S(=O)(=O)N2CCN(C)CC2)cc1	-6.86% (inactive)
COc1ccc2[nH]c3ccc(OC)cc3c2c1	97.3% (active)
CN1CCN(C2Cc3ccc(Cl)cc3Sc3ccc(F)cc32)CC1 (stereo unspecified)	4.93% (inactive)

Compound	inhibition
Cc1ccc(Nc2c(F)c(F)c(F)c(F)c2C(=O)O)c(C)c1	98.2% (active)
CN(CC(=O)NCCc1ccc(S(N)(=O)=O)cc1)CC(=O)Nc1ccc(Cl)cc1	-9.18% (inactive)
COc1ccc(NC(=O)CN(C)C(=O)Cc2coc3cc(C)c(C)cc23)cc1	0.212% (inactive)
O=C(CN1CCN(c2ccc(Cl)cc2)CC1)N1CCCC1	97.8% (active)
COc1cccc(OC)c1C(=O)Nc1ccc(N2CCCCC2)cc1	86% (active)
O=C(Nc1ccc(N2CCOCC2)cc1)c1cccc(S(=O)(=O)N2CCOCC2)c1	13.1% (inactive)
CC(C)(C)c1ccc(Oc2ccc(N)cc2)cc1	98.6% (active)
Cc1c(O)c(C)c2c(c1O)C(=O)C[C@@H](c1ccccc1)O2	2.46% (inactive)
C=CCSc1nnc2c(n1)-c1cccc3cccc-2c13	9.81% (inactive)
C[C@H](NC(=O)c1[nH]cnc1C(=O)Nc1nccs1)c1ccccc1	-11.7% (inactive)
CN1CCN(S(=O)(=O)c2ccc(Nc3ccc(F)cc3)nc2)CC1	-2.65% (inactive)
COc1cc(N=Cc2c(O)c3ccccc3oc2=O)c(OC)cc1Cl	-4.24% (inactive)
Cc1ccc(S(=O)(=O)NCCC(=O)NCc2ccc(Cl)cc2)cc1C	-3.37% (inactive)
CCOC(=O)c1ccc(NC2Nc3cc(C)nn3S2)cc1 (stereo unspecified)	-10.5% (inactive)
COCCNC(=S)N(CCc1c(C)[nH]c2ccc(C)cc12)Cc1cccnc1	90.7% (active)
COc1ccccc1NS(=O)(=O)c1ccc(C)c(C(=O)NNC(=O)c2csc(N3CCOCC3)n2)c1	-6.78% (inactive)
Fc1ccc(NC(=S)N2CCc3[nH]c4ccccc4c3C2)cc1	3.4% (inactive)
COc1cc(NC(=O)c2[nH]cnc2C(N)=O)cc(C(=O)Nc2cccc(C(F)(F)F)c2)c1	-4.54% (inactive)
Cc1ccc(N2CC(C(=O)Nc3cc(Cl)ccc3-n3cncn3)CC2=O)cc1 (stereo unspecified)	-10% (inactive)
Cc1ccc(C2C3=C(Nc4[nH]n(-c5ccccc5)c(=O)c42)c2ccccc2C3=O)cc1 (stereo unspecified)	87.2% (active)
COc1ccc(-c2nn(-c3ccccc3)cc2/C=C2/SC(=S)N(CCCC(=O)O)C2=O)c(C)c1	3% (inactive)
CCc1ccc(NC(=O)CSc2nnc(-c3cnccn3)n2Cc2ccco2)cc1	29.4% (inactive)
CCCCNC(=O)N(O)C1N(/N=C/c2ccccc2O)C(=S)SC1(C)C (stereo unspecified)	-2.9% (inactive)

Compound	inhibition
COC(=O)CSc1nc(C)c2ccc(OC)cc2n1	-12.7% (inactive)
CCOC(=O)c1c(NC(=O)C(C)Sc2c[nH]c3ccccc23)sc2c1CCC2 (stereo unspecified)	94.5% (active)
COc1ccc(Nc2ccc([N+](=O)[O-])cn2)cn1	-22.9% (inactive)
Nc1c(C(=O)Nc2ccc3c(c2)OCCO3)nnn1Cc1ccccc1	-23.5% (inactive)
CCCNC(=O)c1ccc(N2CCC3(CC2)CC(c2cccc(Br)c2)=NO3)c(NC(=O)c2ccco2)c1	6.36% (inactive)
CCOc1ccc2[nH]c(C(=O)N/N=C/c3cccc(OC)c3OC)cc2c1	-44.7% (inactive)
S=C(Nc1ccc(Br)cc1)NC1CCN(Cc2ccccc2)CC1	17% (inactive)
CCN(CC)c1ccc(NC(=O)C2CCC(CNc3c(N4CCCC4)c(=O)c3=O)CC2)c(C)c1 (stereo unspecified)	99.4% (active)
Cc1csc(=Nc2ccccc2)n1CCO	98.7% (active)
COc1ccc(C(=O)N/N=C2\CCS(=O)(=O)c3ccc(F)cc32)cc1OC	-0.529% (inactive)
O=c1c2ccccc2ncn1/N=C/c1ccccc1	-10.9% (inactive)
S=C(NCc1ccco1)NCc1ccccc1Cl	-9.19% (inactive)
O=C1N[C@@H](Cc2ccccc2)C(=O)N2[C@@H]3N(S(=O)(=O)c4ccc(F)cc4)c4ccccc4[C@]3(Br)C[C@@H]12	-1.43% (inactive)
Cc1cccc(-c2nc(Nc3ccc(O)cc3)c3ccccc3n2)c1	6.09% (inactive)
Cc1ccc(CSCC(=O)N(C)CC(=O)Nc2cccc(F)c2)cc1	-16.3% (inactive)
CCCCN(C(=O)C1CCC1)c1c(N)n(Cc2ccccc2)c(=O)[nH]c1=O	7.79% (inactive)
Cc1ccc(S(=O)(=O)N2CCN(C(=O)c3cccs3)CC2)cc1	-6.58% (inactive)
CCC(=O)c1ccc(OCC(=O)Nc2ccc(N3CCCCC3)cc2)cc1	-9.1% (inactive)
COc1cc(S(=O)(=O)N2CCN(C(=O)C3CC3)CC2)ccc1NC(C)=O	-5.34% (inactive)
CC1CC(=S)Nc2ccccc2N1Cc1ccccc1 (stereo unspecified)	99% (active)
CC(=O)Nc1cccc(NC(=O)CSc2nccn2Cc2ccc(F)cc2)c1	98.1% (active)
O=C(CSCc1ccccc1)Nc1ccccc1	-3.32% (inactive)
COc1cccc(NCCC(=O)c2cccc([N+](=O)[O-])c2)c1	97.4% (active)

Compound	inhibition
O=C(CCNC(=O)c1ccc(Br)cc1)Nc1cccc(S(=O)(=O)N2CCCCC2)c1	-14.1% (inactive)
CCOc1cc2[nH]c(=S)n(Cc3ccc(C(=O)N4CCN(C)CC4)cc3)c(=O)c2cc1OCC	-0.332% (inactive)
C=CCNC(=O)CSc1nc2scc(-c3ccco3)c2c(=O)n1CC=C	-0.872% (inactive)
O=C(CC(=O)N/N=C\c1ccc(F)cc1)NCCc1ccccc1	38.6% (inactive)
CCN(Cc1ccccc1)C(=O)Cc1ccc(OC)c(S(=O)(=O)N2CCOCC2)c1	-3.18% (inactive)
CSc1ccc(NC(=O)/C=C/C(=O)O)cc1	0.113% (inactive)
Cc1onc(C(=O)NN)c1-c1csc(COc2ccccc2)n1	-2.47% (inactive)
Cc1ccc(C(=O)NCCNC(=O)c2ccccc2)cc1	-3.69% (inactive)
CC(C)c1ccc(NC(=O)COC(=O)c2ccc(CN3CCCC3=O)cc2)cc1	-43.2% (inactive)
CCOC(=O)c1sc2nc(CSCC(=O)OCc3ccc(C(=O)OC)o3)[nH]c(=O)c2c1C	91.5% (active)
NS(=O)(=O)c1ccc(CCNC(=O)COC(=O)COc2cccc(C(F)(F)F)c2)cc1	-3.46% (inactive)
Cc1cccc(NC(=O)C2CCN(S(=O)(=O)c3cccc4cccnc34)CC2)c1	88.1% (active)
CCOc1ccc(S(=O)(=O)Nc2cccc(C(=O)NCC3(N4CCCCC4)CCCCC3)c2)cc1	-4.42% (inactive)
COc1ccc(N2CCN(C(=O)CNC(=O)c3ccc(Br)o3)CC2)cc1	94% (active)
O=C1CN(C(=O)COC(=O)/C=C/c2ccc(F)cc2)c2ccccc2N1	-2.48% (inactive)
O=C(CCNC(=O)c1ccccc1Cl)NN=Cc1ccco1	-3.45% (inactive)
Cn1c(-c2sc3cc(C(F)(F)F)cnc3c2-c2ccccc2)n[nH]c1=S	96.3% (active)
COc1ccc(Cc2nnc(SCC(=O)Nc3ccc(C)c(Cl)c3)[nH]c2=O)cc1	-4.08% (inactive)
Cc1ccc(-c2csc(-c3cc(C)on3)n2)cc1	-0.833% (inactive)
O=C(CCC(=O)c1ccccc1)NCc1cccc(C(F)(F)F)c1	-5.12% (inactive)
CCOC(=O)c1sc(=NC(=O)c2ccc(Br)cc2)n(C)c1C	-3.96% (inactive)
COc1ccccc1C(=O)N1CCN=C1SCc1cccnc1	96.4% (active)

Reference: PubChem BioAssay AID485317 (Broad Institute, 2010)
